Assay results as given in PubChem BioAssay (NCI).
About 83,000 compounds went through this panel and 20% of them were active in at least one assay; those are over-represented in the sample as a whole.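 How to read the values: 0–100, growth inhibition (40 = 60% inhibited); 0, no net growth; -100 to 0, cell death (-40 = 40% of starting cells died; -100 = all dead).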 The source made the active and inactive calls. How the source made its calls: active means growth percent below 10; inactive means the rest.

Assays:
Test in all cases: NCI-60 one-dose screen, 48 h (100 = growth as untreated, 0 = no growth, -100 = all killed)
Conditions in all cases: 10 µM unless noted
SK-MEL-2 melanoma = system: SK-MEL-2 melanoma
EKVX NSCLC = system: EKVX NSCLC
SN12C renal = system: SN12C renal
UO-31 renal = system: UO-31 renal
TK-10 renal = system: TK-10 renal
ACHN renal = system: ACHN renal
CAKI-1 renal = system: CAKI-1 renal
A498 renal = system: A498 renal
MOLT-4 leukemia = system: MOLT-4 leukemia
SR leukemia = system: SR leukemia
RPMI-8226 leukemia = system: RPMI-8226 leukemia
OVCAR-8 ovarian = system: OVCAR-8 ovarian
OVCAR-5 ovarian = system: OVCAR-5 ovarian
OVCAR-4 ovarian = system: OVCAR-4 ovarian
SK-OV-3 ovarian = system: SK-OV-3 ovarian
IGROV1 ovarian = system: IGROV1 ovarian
OVCAR-3 ovarian = system: OVCAR-3 ovarian
HS 578T breast = system: HS 578T breast
NCI/ADR-RES ovarian = system: NCI/ADR-RES ovarian
CCRF-CEM leukemia = system: CCRF-CEM leukemia

Measured: growth

C#CC(O)c1ccccc1 (stereo not given)
inactive: SK-MEL-2 melanoma 106% | EKVX NSCLC 103% | SN12C renal 104% | UO-31 renal 101% | TK-10 renal 99.5% | ACHN renal 104% | CAKI-1 renal 103% | A498 renal 94.2% | MOLT-4 leukemia 99.4% | SR leukemia 106% | RPMI-8226 leukemia 104% | OVCAR-8 ovarian 103% | OVCAR-5 ovarian 101% | OVCAR-4 ovarian 105% | SK-OV-3 ovarian 103% | IGROV1 ovarian 108% | OVCAR-3 ovarian 106% | HS 578T breast 107% | NCI/ADR-RES ovarian 107%

O=C(NCc1ccccc1)/C(=C/c1ccccc1)NC(=O)c1ccccc1
inactive: SK-MEL-2 melanoma 102% | EKVX NSCLC 103% | SN12C renal 100% | UO-31 renal 92% | TK-10 renal 108% | ACHN renal 104% | CAKI-1 renal 103% | A498 renal 90.9% | CCRF-CEM leukemia 94.4% | RPMI-8226 leukemia 96.5% | OVCAR-8 ovarian 97.1% | OVCAR-5 ovarian 123% | OVCAR-4 ovarian 115% | SK-OV-3 ovarian 102% | OVCAR-3 ovarian 117% | HS 578T breast 99.2% | NCI/ADR-RES ovarian 104%

CCN1CCCC(N2c3ccccc3Sc3ccccc32)C1 (stereo not given)
inactive: SK-MEL-2 melanoma 97.4% | EKVX NSCLC 116% | SN12C renal 101% | UO-31 renal 79.1% | TK-10 renal 78.8% | ACHN renal 98.5% | CAKI-1 renal 101% | A498 renal 100% | MOLT-4 leukemia 96.3% | SR leukemia 96.3% | RPMI-8226 leukemia 95.5% | OVCAR-8 ovarian 102% | OVCAR-5 ovarian 106% | OVCAR-4 ovarian 97.9% | SK-OV-3 ovarian 111% | IGROV1 ovarian 91.3% | OVCAR-3 ovarian 98.5% | HS 578T breast 99.6% | NCI/ADR-RES ovarian 99.7%

CC(=O)Nc1ccc(/C=C2\SC(=S)N(/C=C(\C(C)=O)C(N)=O)C2=O)cc1
inactive: SK-MEL-2 melanoma 87.7% | EKVX NSCLC 94.2% | SN12C renal 95.5% | UO-31 renal 68.4% | TK-10 renal 97.4% | ACHN renal 97.8% | CAKI-1 renal 98.3% | A498 renal 101% | CCRF-CEM leukemia 91.1% | RPMI-8226 leukemia 83.9% | OVCAR-8 ovarian 92.8% | OVCAR-5 ovarian 98.7% | OVCAR-4 ovarian 99.4% | SK-OV-3 ovarian 86.9% | IGROV1 ovarian 105% | OVCAR-3 ovarian 105% | HS 578T breast 95.7% | NCI/ADR-RES ovarian 100%

C=C1C(=O)C2CCC1C2 (stereo not given)
inactive: SK-MEL-2 melanoma 101% | EKVX NSCLC 109% | SN12C renal 104% | UO-31 renal 82.2% | TK-10 renal 109% | ACHN renal 112% | CAKI-1 renal 101% | A498 renal 93.7% | MOLT-4 leukemia 94.7% | SR leukemia 96.7% | RPMI-8226 leukemia 106% | OVCAR-8 ovarian 109% | OVCAR-5 ovarian 101% | OVCAR-4 ovarian 111% | SK-OV-3 ovarian 105% | IGROV1 ovarian 111% | OVCAR-3 ovarian 95.2% | HS 578T breast 73.7% | NCI/ADR-RES ovarian 105%

CC1(c2ccccc2)CO1 (stereo not given)
inactive: SK-MEL-2 melanoma 107% | EKVX NSCLC 111% | SN12C renal 107% | UO-31 renal 85.8% | TK-10 renal 102% | ACHN renal 102% | CAKI-1 renal 107% | A498 renal 131% | CCRF-CEM leukemia 97.7% | RPMI-8226 leukemia 103% | OVCAR-8 ovarian 102% | OVCAR-5 ovarian 97.5% | SK-OV-3 ovarian 107% | IGROV1 ovarian 100% | OVCAR-3 ovarian 114% | HS 578T breast 97.4% | NCI/ADR-RES ovarian 113%

C(=C\c1ccncc1)/c1ccncc1
inactive: SK-MEL-2 melanoma 88.2% | EKVX NSCLC 105% | SN12C renal 101% | UO-31 renal 84.7% | TK-10 renal 102% | ACHN renal 98.9% | CAKI-1 renal 129% | A498 renal 120% | CCRF-CEM leukemia 101% | OVCAR-8 ovarian 121% | OVCAR-5 ovarian 114% | OVCAR-4 ovarian 92.4% | SK-OV-3 ovarian 120% | OVCAR-3 ovarian 169% | HS 578T breast 114% | NCI/ADR-RES ovarian 98%

CCCCc1ccc2nc(NC(=O)OC)[nH]c2c1
active: A498 renal -5.63% | CCRF-CEM leukemia -15.5% | RPMI-8226 leukemia -26.4% | OVCAR-3 ovarian -57.8% | HS 578T breast 8.57% | NCI/ADR-RES ovarian -1.32%
inactive: SK-MEL-2 melanoma 44.4% | EKVX NSCLC 60.3% | SN12C renal 34.5% | UO-31 renal 36.1% | TK-10 renal 57.6% | ACHN renal 39.2% | CAKI-1 renal 19.5% | OVCAR-8 ovarian 11.6% | OVCAR-5 ovarian 23% | OVCAR-4 ovarian 59.4% | SK-OV-3 ovarian 15.2%

NNC(=O)c1ccccc1N
active: CCRF-CEM leukemia -39.5%
inactive: SK-MEL-2 melanoma 168% | EKVX NSCLC 110% | SN12C renal 108% | UO-31 renal 99.2% | TK-10 renal 129% | ACHN renal 111% | CAKI-1 renal 104% | A498 renal 140% | RPMI-8226 leukemia 88.9% | OVCAR-8 ovarian 107% | OVCAR-5 ovarian 89.8% | OVCAR-4 ovarian 106% | SK-OV-3 ovarian 114% | IGROV1 ovarian 127% | OVCAR-3 ovarian 124% | HS 578T breast 117% | NCI/ADR-RES ovarian 105%

Nc1ccn(C2CC(N)C(CO)O2)c(=O)n1 (stereo not given)
inactive: SK-MEL-2 melanoma 122% | EKVX NSCLC 100% | SN12C renal 67.4% | UO-31 renal 72.6% | TK-10 renal 99.4% | ACHN renal 20.1% | CAKI-1 renal 42.3% | A498 renal 100% | MOLT-4 leukemia 31% | SR leukemia 54.5% | RPMI-8226 leukemia 31.5% | OVCAR-8 ovarian 45.6% | OVCAR-5 ovarian 108% | OVCAR-4 ovarian 86.7% | SK-OV-3 ovarian 69.6% | IGROV1 ovarian 87.1% | OVCAR-3 ovarian 115% | HS 578T breast 114% | NCI/ADR-RES ovarian 46%

C=C(OC(C)=O)c1ccccc1
inactive: SK-MEL-2 melanoma 96.9% | EKVX NSCLC 111% | SN12C renal 96% | UO-31 renal 101% | TK-10 renal 100% | ACHN renal 115% | CAKI-1 renal 100% | A498 renal 95.3% | CCRF-CEM leukemia 83.5% | RPMI-8226 leukemia 70.3% | OVCAR-8 ovarian 101% | OVCAR-5 ovarian 106% | OVCAR-4 ovarian 115% | SK-OV-3 ovarian 96% | IGROV1 ovarian 113% | OVCAR-3 ovarian 112% | HS 578T breast 90.7% | NCI/ADR-RES ovarian 109%

Oc1cccnc1CN1CCCC1
inactive: SK-MEL-2 melanoma 108% | EKVX NSCLC 106% | SN12C renal 97.6% | UO-31 renal 92.1% | TK-10 renal 111% | ACHN renal 105% | CAKI-1 renal 97% | A498 renal 108% | CCRF-CEM leukemia 101% | RPMI-8226 leukemia 100% | OVCAR-8 ovarian 94.7% | OVCAR-5 ovarian 97.9% | OVCAR-4 ovarian 108% | SK-OV-3 ovarian 103% | IGROV1 ovarian 102% | OVCAR-3 ovarian 117% | HS 578T breast 104% | NCI/ADR-RES ovarian 108%

ClCC(Cl)[C@@H]1CC2C=CC1C2 (stereo not given in full)
inactive: SK-MEL-2 melanoma 112% | EKVX NSCLC 98.3% | SN12C renal 102% | UO-31 renal 88.7% | TK-10 renal 114% | ACHN renal 108% | CAKI-1 renal 100% | A498 renal 80.2% | MOLT-4 leukemia 114% | SR leukemia 112% | RPMI-8226 leukemia 104% | OVCAR-8 ovarian 96.2% | OVCAR-5 ovarian 110% | OVCAR-4 ovarian 104% | SK-OV-3 ovarian 111% | IGROV1 ovarian 114% | OVCAR-3 ovarian 119% | HS 578T breast 108% | NCI/ADR-RES ovarian 105%

Cc1ccc(NCN2C(=O)c3ccccc3C2=O)c(C)n1
inactive: SK-MEL-2 melanoma 124% | EKVX NSCLC 106% | SN12C renal 111% | UO-31 renal 87.3% | TK-10 renal 119% | ACHN renal 117% | CAKI-1 renal 105% | A498 renal 88.7% | MOLT-4 leukemia 104% | SR leukemia 119% | RPMI-8226 leukemia 105% | OVCAR-8 ovarian 99.6% | OVCAR-5 ovarian 111% | OVCAR-4 ovarian 119% | SK-OV-3 ovarian 113% | IGROV1 ovarian 112% | OVCAR-3 ovarian 130% | HS 578T breast 110% | NCI/ADR-RES ovarian 106%

COc1cc(-c2ccc(NC(=O)CC(C)=O)c(OC)c2)ccc1NC(=O)CC(C)=O
inactive: SK-MEL-2 melanoma 108% | EKVX NSCLC 108% | SN12C renal 104% | UO-31 renal 86.3% | TK-10 renal 115% | ACHN renal 88.6% | CAKI-1 renal 97% | A498 renal 110% | CCRF-CEM leukemia 100% | RPMI-8226 leukemia 95.2% | OVCAR-8 ovarian 94.8% | OVCAR-5 ovarian 98.3% | SK-OV-3 ovarian 101% | IGROV1 ovarian 112% | OVCAR-3 ovarian 110% | HS 578T breast 117% | NCI/ADR-RES ovarian 95.2%

CN(C(=S)S(=O)(=O)C12CC3CC(CC(C3)C1)C2)c1ccccc1
active: IGROV1 ovarian 8.02%
inactive: SK-MEL-2 melanoma 69.2% | EKVX NSCLC 104% | SN12C renal 90.4% | UO-31 renal 71.5% | TK-10 renal 107% | ACHN renal 93.9% | CAKI-1 renal 81.8% | A498 renal 98.6% | CCRF-CEM leukemia 15.9% | RPMI-8226 leukemia 83.9% | OVCAR-8 ovarian 98.6% | OVCAR-5 ovarian 89.6% | OVCAR-4 ovarian 104% | SK-OV-3 ovarian 99.9% | OVCAR-3 ovarian 73.7% | HS 578T breast 85% | NCI/ADR-RES ovarian 102%

COc1ccc(C(=O)/C(=N/Nc2ccccc2)c2ccc(OC)cc2)cc1
inactive: SK-MEL-2 melanoma 96.2% | EKVX NSCLC 91.7% | SN12C renal 91.5% | UO-31 renal 71.4% | TK-10 renal 112% | ACHN renal 96.1% | CAKI-1 renal 73.9% | CCRF-CEM leukemia 94.1% | MOLT-4 leukemia 85% | SR leukemia 86% | RPMI-8226 leukemia 92.9% | OVCAR-8 ovarian 115% | OVCAR-5 ovarian 94.2% | OVCAR-4 ovarian 87.2% | SK-OV-3 ovarian 104% | IGROV1 ovarian 91.5% | OVCAR-3 ovarian 103% | HS 578T breast 102% | NCI/ADR-RES ovarian 97.5%

CCOC(OCC)C(=O)c1ccccc1
inactive: SK-MEL-2 melanoma 88.8% | EKVX NSCLC 109% | SN12C renal 101% | UO-31 renal 82.6% | TK-10 renal 84.1% | ACHN renal 99.3% | CAKI-1 renal 107% | CCRF-CEM leukemia 99.8% | MOLT-4 leukemia 124% | SR leukemia 132% | RPMI-8226 leukemia 99.8% | OVCAR-8 ovarian 89.8% | OVCAR-5 ovarian 94.1% | SK-OV-3 ovarian 105% | IGROV1 ovarian 105% | OVCAR-3 ovarian 99.9% | HS 578T breast 94.3% | NCI/ADR-RES ovarian 108%
